Compounds without any hit were thinned out: in the full panel of roughly 83,000, 20% have a hit.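 Plates (96-well) were seeded with cells, treated with compound at one concentration, and incubated for 48 hours before percent growth was determined.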 The source made the active and inactive calls. The calls were made as follows: active = growth percent below 10; inactive = the rest.
Key:
Assay in all cases: NCI-60 one-dose screen, 48 h (100 = growth as untreated, 0 = no growth, -100 = all killed)
Settings in all cases: 10 µM unless noted
[1] = tested on: HCT-15 colon
[2] = tested on: HT29 colon
[3] = tested on: SNB-75 CNS
[4] = tested on: SNB-19 CNS
[5] = tested on: PC-3 prostate
[6] = tested on: SK-MEL-5 melanoma
[7] = tested on: UACC-62 melanoma
[8] = tested on: LOX IMVI melanoma
[9] = tested on: SK-MEL-28 melanoma
[10] = tested on: U251 CNS

Measured: growth

COc1ccc(-n2c(C)nc3c(c(C)nn3-c3ccccc3)c2=O)cc1
inactive: [3] 26.7% | [4] 60.7% | [5] 26.7% | [7] 51.6% | [8] 16.6% | [9] 67.4%
active: [1] 7.97% | [2] -15.6% | [6] -17.1%

O=C1Nc2ccccc2/C1=C/C(=N/c1nnc(-c2ccc(Cl)cc2)s1)c1ccccc1
active: [1] 3.35% | [2] -56.3% | [8] -79.3%
inactive: [3] 76.4% | [4] 100% | [5] 75.7% | [6] 78.3% | [7] 51.7% | [9] 61.2%

O=C(Nc1ccc(F)cc1)Nc1ccc(CCO)cc1
inactive: [1] 102% | [2] 103% | [3] 72.6% | [4] 107% | [5] 108% | [6] 104% | [7] 107% | [8] 111% | [9] 106%

O=C1Nc2ccccc2C12CC(c1ccc(Cl)cc1)=NN2 (stereo unspecified)
inactive: [1] 97.7% | [2] 97.1% | [3] 76% | [4] 90.9% | [5] 78.2% | [6] 92.4% | [7] 95% | [8] 99.5% | [9] 97.7%

CC1(C)CC(=O)C(c2c(-c3ccccc3)[nH]c3[nH]c(=S)[nH]c(=O)c23)=C(O)C1
inactive: [1] 112% | [2] 106% | [3] 107% | [4] 93% | [5] 83% | [6] 108% | [7] 92.4% | [8] 111% | [9] 110%

CS(=O)(=O)c1c(Nc2ccccc2)n[nH]c1N
inactive: [1] 101% | [2] 97.3% | [3] 114% | [4] 91.1% | [10] 105% | [6] 101% | [7] 92.4% | [8] 89.8% | [9] 106%

O=C([C@@H](COCc1ccccc1)N1C(=O)[C@@H](N2C(=O)OC[C@@H]2c2ccccc2)[C@H]1/C=C/c1ccccc1)N1CCC(CCN2CCCCC2)CC1
inactive: [1] 89.2% | [2] 45.5% | [3] 90.9% | [4] 95.1% | [10] 71.5% | [6] 81.6% | [7] 95.5% | [8] 82.1% | [9] 73.2%

CN(C)c1ccc(C2Nc3ccccc3-n3cccc32)cc1 (stereo unspecified)
inactive: [1] 89.7% | [2] 99.9% | [3] 107% | [4] 94.7% | [10] 95.6% | [7] 79% | [8] 103% | [9] 107%

COc1ccc(-c2nn(-c3ccccc3)cc2/C=C2\SC(=O)NC2=O)cc1
inactive: [1] 89.4% | [2] 114% | [3] 66.3% | [4] 89.2% | [5] 99.6% | [6] 83.1% | [7] 89.2% | [8] 59% | [9] 112%

Cc1ccn2c(-c3csc(Nc4cccc(O)c4)n3)c(C)nc2c1
active: [3] -2.73% | [6] -42.9%
inactive: [1] 17.1% | [2] 61.7% | [4] 49.2% | [10] 28.6% | [7] 21.5% | [9] 37.7%

COc1ccc(-c2cc(=O)[nH]c3c(OC)c4ccccc4c(OC)c23)cc1
inactive: [1] 26.3% | [3] 13.3% | [4] 50.5% | [10] 23.8% | [6] 18.8% | [7] 21.1% | [8] 46.9% | [9] 56.6%
active: [2] 2.07%

Cc1sc2nc3[nH]/c(=C\c4ccc(Cl)cc4)c(=O)n3c(=O)c2c1C
inactive: [1] 96.5% | [2] 96.1% | [3] 89.6% | [4] 101% | [5] 97.3% | [6] 99.4% | [7] 99.2% | [8] 103% | [9] 99.8%

CCC(C)[C@@H]1NC(=O)[C@@H]2CCCN2C(=O)[C@H](Cc2ccccc2)NC(=O)[C@@H]2CCCN2C(=O)[C@H](Cc2ccccc2)NC(=O)[C@@H]2CCCN2C(=O)[C@H](Cc2ccccc2)NC1=O (stereo partly specified)
inactive: [1] 103% | [2] 113% | [3] 76.7% | [4] 103% | [5] 90.7% | [6] 100% | [7] 99.9% | [8] 103% | [9] 95%

NC1=CSC2=N/C(=C\c3ccc(Cl)cc3)C(=O)N12
inactive: [1] 66.7% | [2] 62.6% | [3] 87.4% | [4] 87% | [5] 80.6% | [6] 72.6% | [7] 90.3% | [8] 50.6% | [9] 96.3%

Cc1cc(Nc2nc(N3CCN(C)CC3)nc3ccccc23)n[nH]1
inactive: [1] 56.5% | [2] 61.5% | [4] 90.8% | [5] 71.6% | [6] 89.9% | [7] 67.9% | [8] 73% | [9] 68.8%
active: [3] -15.8%

CSc1nc(NCCO)c(C#N)c(-c2cccc(N)c2)n1
inactive: [1] 98.1% | [2] 108% | [3] 58.5% | [4] 96% | [5] 94.7% | [6] 96.5% | [7] 94.8% | [8] 93.5% | [9] 116%

CN1CCN(c2ccc3nc(-c4ccc5nc(-c6ccc(OCCC(C)(C)C)cc6)[nH]c5c4)[nH]c3c2)CC1
inactive: [1] 56.3% | [3] 90.1% | [6] 80.2% | [7] 88.1%
active: [2] -82.3% | [4] -67.6% | [5] -72.6% | [8] -73.7% | [9] -59.2%

CN[C@@]12CC3(C=CC(=O)C=C3)O[C@]1(Cc1ccc(OC)cc1)N(C)C(=O)N2
inactive: [3] 74.3% | [4] 92.2% | [5] 66.8% | [6] 77.1% | [7] 54.7% | [8] 10.3% | [9] 46.7%
active: [1] -47.9% | [2] 8.19%

O=c1c2cccc3c(Nc4c(F)cccc4F)ccc(c32)c2nc3ccccc3n12
inactive: [1] 75.5% | [2] 93.4% | [3] 80% | [4] 103% | [5] 84.5% | [6] 81.8% | [7] 86.9% | [8] 86.9% | [9] 109%

COc1ccc(/C=c2/c(=O)[nH]c3nc4sc(C)c(C)c4c(=O)n23)cc1
inactive: [1] 73.2% | [2] 88.1% | [3] 93.2% | [4] 88.4% | [5] 91% | [6] 90.8% | [7] 80.4% | [8] 91.1% | [9] 102%

Cc1ccc(S(=O)(=O)N(CCc2ccc(Cl)cc2)S(=O)(=O)c2ccc(C)cc2)cc1
inactive: [1] 94.5% | [2] 86% | [3] 67.7% | [4] 94.6% | [5] 85.9% | [6] 87.6% | [7] 78.1% | [8] 92.4% | [9] 93.9%

O=C(CN1CCOCC1)Nc1ccc(Cn2nnc3c2C(=O)c2nnn(Cc4ccc(NC(=O)CN5CCOCC5)cc4)c2C3=O)cc1
inactive: [1] 70.8%
active: [2] -37.3% | [3] -87.4% | [4] -15% | [5] 5.89% | [6] -86.9% | [7] -77.3% | [8] -25.1% | [9] -34.6%

CN(C)CCOc1ccc(-c2nc3ccc(-c4nc5ccc(N6CCN(C)CC6)cc5[nH]4)cc3[nH]2)cc1
inactive: [1] 101% | [2] 42.4% | [3] 89.8% | [4] 69.4% | [5] 76.2% | [6] 37.5% | [8] 67.9% | [9] 45.3%
active: [7] 2.8%

Cc1cc(Nc2nc(N3CCOCC3)nc3ccccc23)n[nH]1
inactive: [1] 38.7% | [2] 68.4% | [4] 93.2% | [5] 59.9% | [6] 79.9% | [7] 45.7% | [8] 63.3% | [9] 72.2%
active: [3] -15.3%

N=S(=O)(NC(=O)c1ccc(Cl)cc1Cl)c1ccc(Br)s1 (stereo unspecified)
inactive: [1] 82.4% | [2] 111% | [3] 108% | [4] 85.5% | [5] 102% | [6] 94.7% | [7] 112% | [8] 98.1% | [9] 111%

Cc1ccc2c(NCCCN(C)C)c3c(C)nn(C)c3nc2c1
inactive: [1] 29% | [2] 18% | [3] 25.5% | [4] 63% | [5] 29.2% | [6] 51.3% | [7] 58.8% | [8] 15.5% | [9] 57.1%

CCCCCCCCCCCCN1CCCC(C)C1 (stereo unspecified)
inactive: [1] 61.8% | [2] 24% | [3] 73.4% | [4] 101% | [5] 67.4% | [6] 68.4% | [7] 108% | [8] 56.4% | [9] 90%

Reference: PubChem BioAssay (NCI)
